Results taken from the supplement of paper PMC10681739.

Each sequence was assayed against T1, ETS1 (UniProt P14921) (assay: ETS1 binding intensity (PBM fluorescence), ETS1 alone (arbitrary fluorescence units); higher = stronger binding). Conditions: ETS1 concentration 1 nM; RUNX1 concentration 0 nM.
T1 sequence: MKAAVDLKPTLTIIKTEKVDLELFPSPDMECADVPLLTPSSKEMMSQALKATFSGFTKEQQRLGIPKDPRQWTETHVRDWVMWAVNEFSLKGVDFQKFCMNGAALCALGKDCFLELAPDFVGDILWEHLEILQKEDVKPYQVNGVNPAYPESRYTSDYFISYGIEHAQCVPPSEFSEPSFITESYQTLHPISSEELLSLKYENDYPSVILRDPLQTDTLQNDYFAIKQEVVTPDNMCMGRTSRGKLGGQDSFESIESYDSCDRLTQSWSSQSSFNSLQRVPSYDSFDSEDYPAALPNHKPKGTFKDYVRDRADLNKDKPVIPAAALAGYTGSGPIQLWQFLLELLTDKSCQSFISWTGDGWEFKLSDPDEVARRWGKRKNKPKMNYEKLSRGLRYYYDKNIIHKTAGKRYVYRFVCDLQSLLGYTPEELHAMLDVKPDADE

Point of comparison: AGGCAAACAGGATGTTCCTCTCCCACATGCAGACTT, ETS1 binding intensity 4200. Against it:
- AAAGCAAAGTCAAGAGGATGTGGTGACCAATTCTGC — lower, 1320
- CCTGTACGGAAGCTACTCTGGTTTCATGTGGTTTCA — lower, 441
- GAGCGCCCACTTCCTGTTTACCACCCAGCCTCTTCG — lower, 3670
- GAGGACGCGGAAGTCCTTCTTGCGGGGCGGAGCTAG — lower, 891
- ACGTCTGTTTCCTGTGATTGAAACCGCAAGAAGAAG — lower, 783
- AGCACAAACCCAGGATGTGGTAAATGAAATGAAAAA — lower, 1260
- CGGGACACAGGAAGCCGTTGTGGGGCCCCGGGGCCA — lower, 1960
- GGACGCCGCCGGAAGCGCGACCCGCACTCCCGGTAG — lower, 3650
- TACATCTTCAGAGGAAGTGGGTTTGTGTATCTTTGA — lower, 2460
- GCAGAGAGGAGGGGATGTGGTTTCACAGCTTGCTCC — lower, 422
- TGCGACGGAAGCAGGAACTTGCTAACCACAAAACCC — lower, 1350
- CCTCACCCAGGAAGTGGCTGCGGCTGTCTCAGGGTT — lower, 2450
- GCTCTGCAGGATGTGGCTGTGACCGCAGTGAGGAGC — lower, 1290
- TAAGCAGGGAATAGAGGAAGTGGTTTTGTCTCAGGC — lower, 3270
- AGACCCGGAAGAACTTGTCCCAGTGTTGACCACACC — lower, 505
- CCGGTCCTGACCGGAAGCGGTAACCGTCACTCCTTC — higher, 21100
- TCCCTAAGTCACATCCTGTGGGCAAAGGCCCTAGCA — lower, 880
- AATATCCTGTATGTCATGCTTAAAAAGCCACAAAAC — lower, 547
- GCACTGTGGGAGGAAGTGGGTATGTGGTGAGCTCTT — lower, 1650
- GAGGACTTCCGGGTGGGTGTGATATCTGCGGGCCCG — lower, 848
- AACTAGAGCGTCATTTCCTGTGGGTACAAGTCCAGT — lower, 1640
- GGGTGCAGACGGGAAGTTGCGGCTGCCAGCGAAGCT — lower, 1680
- CATGGTGGTGACGCAGGATGTGGTGGTGGTGTAGAA — lower, 2600
- AACCCCAAAACGGAAACACCGGAGCCACAAGCTGAG — lower, 731
- CGACAGAGGACACTTCCTTTTGCGGGTGGCGGCGAA — lower, 550
- CCACGGCTGGCTTCCTGTGTGGTTGGCACGCCTTAC — lower, 951
- CCATCTTCATACAGGATGCTGTGGTATGTAAAACAA — lower, 2110
- GAGACTTTCGCTTCCGGCTGCCGCAGGCGCTTCGCT — lower, 1830
- ACGTTTCGGGGTTTCCGGGCCAGCGGTTTCGGGCGC — lower, 702
- GCCATCCAGGAAGTACAGACTCCCTGACCGCACTGA — lower, 1030
- TGTCCACCTCTACGGAAGTGCGCCGCAGTCCGCCAG — lower, 1620
- CTCACCCCTGGAGGATGTGGGTTTCCAGGCTGACAG — lower, 836
- CAGGGCACCTCCTACTTCCCCCCGCAGATAACTACC — lower, 875
- CTCTGCCCGCTTCCGCTGGCGGTACCTCAGAGCCGC — lower, 919
- CCTGTCCGGAAGTCCTGAGAGGGAATCGCCCGCAAA — lower, 2300
- TTAGGCAGAGCTCATTTCCGCCCACATCAAAAGTAA — lower, 1710
- CCCCACCCAGACAGGAAACTGTGGCTTCTATCAGAT — lower, 3020
- ACTTGACTTCCTGTGGGGTGTGTGGTGTCTGCACTT — lower, 940
- GATACCCAGCCAGCGGAAGTGCGGTTAACTGCCCGA — higher, 4460
